Screening results: PubChem, National Center for Advancing Translational Sciences (NCATS)
Shown are actives, neighbours in structure and some others; about 5.4% of the full set was active somewhere.
HPGD inh: inhibitors of human 15-hydroxyprostaglandin dehydrogenase (HPGD) | P15428 | purified HPGD, NADH fluorescence kinetic, PGE2 substrate | Potency, µM, inactives show top-dose activity change, negative = inhibition, usual class: inhibitors | actives 4.3% (n = 150,000) | AID 894; active = well fitted inhibition curve with a large enough effect, not every such curve was filed as active; inconclusive = small, poorly fitted or top-dose-only effect, or another doubt; inactive = no such curve, though single readings can be large or run the other way; note: potency is the fitted concentration of half-maximal effect
Target sequence (P15428 whole entry, looked up): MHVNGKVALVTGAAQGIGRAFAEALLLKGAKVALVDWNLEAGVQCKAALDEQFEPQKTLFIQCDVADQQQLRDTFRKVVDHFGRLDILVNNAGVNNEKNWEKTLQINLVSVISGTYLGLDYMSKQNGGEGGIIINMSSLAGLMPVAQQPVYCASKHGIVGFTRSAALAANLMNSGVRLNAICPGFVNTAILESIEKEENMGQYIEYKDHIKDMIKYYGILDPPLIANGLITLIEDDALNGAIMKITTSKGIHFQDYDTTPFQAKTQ
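20 nM HPGD preincubated 15 min at room temperature with compound in 50 mM Tris-HCl pH 8, 0.01% Tween 20. Started with 1 mM NAD+ and 30 uM prostaglandin E2; NADH fluorescence (360/450 nm) read 5 times over 30-s intervals, last minus first.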
ALOX15B inhib: 15-hLO-2 (ALOX15B) enzyme inhibition; actives 0.56% (n = 110,000); purified 15hLO-2, xylenol orange hydroperoxide absorbance; Potency, µM (top dose mostly 57.1 µM), for inactives: top-dose activity change, negative = inhibition, actives largely listed as inhibitors; note: potency is the fitted concentration of half-maximal effect; nearly all actives have a fitted effect of over 60% in size
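Read-out: hydroperoxide product oxidises ferrous iron, measured as xylenol orange complex via the 573-to-405 nm absorbance ratio after 30 min. Reaction: 50 nM enzyme, 15 min compound preincubation, 45 uM arachidonic acid, 90 min RT, Hepes pH 7.5 with Triton X-100.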
PNC inhibitor: perinucleolar compartment assembly inhibition | activity change (PNC), negative = inhibition, % at 10 µM | AID 2417 | PC3M PTB-GFP, PNC prevalence imaging, 16 h; active compounds read low | actives 3.1% (n = 140,000);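 active = readout at or below -70, meaning at least 70% loss of cells showing the perinucleolar compartment, a nuclear body marking cancer cells; inconclusive = readout between -30 and a set limit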;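 note: plate controls were DMSO wells for no effect and camptothecin positive control wells for full effect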
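PC3M cells stably expressing PTB-GFP, 750–1000 cells/well, treated 16 h at 37 °C with compound (23 nl of library stock), in duplicate. After paraformaldehyde fixation and Hoechst stain, imaged at 20x; PNC prevalence scored by image analysis.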
IMPase Li cell: cell-permeable IMPase inhibitors with lithium potentiation. AID 1457. Potency, µM (series often up to 59.4 µM), without a hit: at the highest dose activity, negative = IMPase inhibition, hits mostly inhibitors. CHO-M1 cells, IP1 TR-FRET (IP-One), carbachol + lithium. actives 0.35% (n = 210,000);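 note: IP1 builds up when IMPase is blocked and the TR-FRET signal falls; potency is the fitted concentration of half-maximal effect; plate controls were basal vehicle for no effect and high inhibitor control for full effect; nearly all actives have a fitted effect of over 50% in size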
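CHO cells stably expressing M1 receptor (2000/well) were cultured 16–30 h, then exposed to compounds with a small lithium addition for 30 min at 37C. IP1 was measured by TR-FRET competition; AC50 from Hill fits.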
12-hLO inh: 12-hLO (ALOX12) enzyme inhibition; purified 12-hLO, xylenol orange hydroperoxide absorbance; Potency, µM (doses to about 57.1 µM), without a hit: top-dose activity change, negative = inhibition, hits mostly inhibitors; actives 0.12% (n = 150,000); AID 1452; note: potency is the fitted concentration of half-maximal effect; nearly all actives have a fitted effect of over 55% in size
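150 nM 12hLO, 25 mM Hepes pH 7.0 + 0.01% Triton X-100; cpd preinc 15 min RT; 40 uM arachidonic acid, 30 min RT; Fe-XO 30 min; A573/A405 ratio as read-out.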
IMPase inh: IMPase inhibition in cells | P97697 | CHO-M1 cells, IP1 accumulation, HTRF TR-FRET ratio | inhibition (IP1 accumulation), % at 46.1 µM | 120,000 tested, under 10 active | AID 901; active = well fitted curve in the direction sought with a large enough effect in the signal ratio, not every such curve was filed as active; inconclusive = small, poorly fitted or top-dose-only effect, or a change in a side signal; inactive = no such curve, though single readings can be large or run the other way; the % refers to the signal ratio;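 note: cells stimulated with carbachol in lithium chloride buffer; plate controls were DMSO basal wells for no effect and reference inhibitor wells for full effect; higher means more IMPase inhibition seen as more IP1 and lower FRET ratio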
Target sequence (P97697 whole entry, looked up): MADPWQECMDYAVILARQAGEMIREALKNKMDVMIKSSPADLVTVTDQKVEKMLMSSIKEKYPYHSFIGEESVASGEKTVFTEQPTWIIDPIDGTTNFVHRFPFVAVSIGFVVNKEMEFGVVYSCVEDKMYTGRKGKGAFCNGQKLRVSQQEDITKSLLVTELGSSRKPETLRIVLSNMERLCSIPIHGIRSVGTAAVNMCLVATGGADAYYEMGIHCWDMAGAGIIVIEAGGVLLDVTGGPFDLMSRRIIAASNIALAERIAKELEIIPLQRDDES
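CHO-M1 cells (CHO stably expressing M1 receptor), compound up to 46 uM final, stimulated with carbachol (50 uM as added) in buffer with 50mM LiCl, pH 7.4, 30 min at 37C. Cytosolic IP1 read by TR-FRET; AC50 from Hill fits.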
* marks the source's active call; other numbers are inactive results; [ ] = another dose, or the depositor's remark. Unless noted, calls come from the whole dose curve; as a rule, active = well fitted curve in the direction sought with a large enough effect; inconclusive = small, poorly fitted or top-dose-only effect, or another doubt; inactive = no such curve, though single readings can be large; an effect the other way counts as inactive or inconclusive. Unless noted, % is set by controls: 0 for no effect and ±100 for the full control effect.

`Cc1ccc(Sc2c(C)nn(C(=O)COc3ccc(F)cc3)c2C)cc1` gave IMPase inh 10.
COc1ccccc1-c1cc(=O)c2cccc(OC)c2o1 was read as HPGD inh inconclusive, ALOX15B inhib -3%, IMPase Li cell 1% and 12-hLO inh -4%.
For O=C(NCCSc1ccccc1)c1ccccc1 the results were HPGD inh -28%, ALOX15B inhib -4%, PNC inhibitor 17, IMPase Li cell 10%[38.3 µM], 12-hLO inh 0% and IMPase inh inconclusive.
Screening Oc1c(Cl)cc(Cl)c2c1NCCC2 returned HPGD inh -10%, ALOX15B inhib 5µM*, PNC inhibitor 17, IMPase Li cell -3%, 12-hLO inh inconclusive and IMPase inh 17.
`COc1cccc(=O)c2c(C)n(-c3cc(C)cc(C)c3)c(C)c12` gave HPGD inh 28µM*, ALOX15B inhib -20%, PNC inhibitor 66, IMPase Li cell 11%[38.3 µM], 12-hLO inh -23% and IMPase inh 6.
`CCCCC#Cc1nc(N)c2ncn([C@@H]3O[C@@H](C(=O)NCC)[C@H](O)[C@@H]3O)c2n1` gave ALOX15B inhib 13%, 12-hLO inh -5% and IMPase inh -3.
For CCN(CC)c1ccc(NC(=O)CSc2nc(C)cc(=O)[nH]2)cc1 the results were HPGD inh -2%, ALOX15B inhib 4%, PNC inhibitor -10, IMPase Li cell 7%[38.3 µM], 12-hLO inh -6% and IMPase inh 16.
C/C(CC(=O)N(C(C)C)C(C)C)=N\NC(=O)COc1ccc(Br)cc1Br was read as HPGD inh -24%, PNC inhibitor -109*, IMPase Li cell 21% and 12-hLO inh -8%.
Cc1cccc(C)c1N1CCN(C(=O)Nc2ccc3c(c2)OCCO3)CC1 was read as HPGD inh -11%, ALOX15B inhib 1%, PNC inhibitor 31, IMPase Li cell 8%[38.3 µM], 12-hLO inh -10% and IMPase inh 3.
Screening CCOCC(=O)Nc1cccc(Br)c1 returned HPGD inh 25µM*, ALOX15B inhib 1%, PNC inhibitor 25, IMPase Li cell 25%[38.3 µM], 12-hLO inh 6% and IMPase inh 4.
`CCCn1nnnc1NC(=O)CSc1ccc(Cl)cc1` gave HPGD inh 16µM*, ALOX15B inhib 3%, PNC inhibitor -27, IMPase Li cell 1%[38.3 µM], 12-hLO inh -8% and IMPase inh -1.
COc1cc(C=O)ccc1OCCSc1ccc(Cl)cc1 was read as HPGD inh 11µM*, ALOX15B inhib 9%, PNC inhibitor 68, IMPase Li cell -2%[38.3 µM], 12-hLO inh 4% and IMPase inh -7.
CC(C)N(C)C was read as HPGD inh -8%, ALOX15B inhib -5%, IMPase Li cell -14% and 12-hLO inh 0%.
For O=C(CSc1nc(-c2cccs2)cc(C(F)(F)F)n1)Nc1cc(OCC(F)(F)F)cc([N+](=O)[O-])c1 the results were HPGD inh 0%, PNC inhibitor -90*, IMPase Li cell -3% and 12-hLO inh -3%.
Screening COC(=O)C1=C(C)N(CCc2ccc(OC)c(OC)c2)C(=O)/C1=C\c1ccc(O)cc1 returned HPGD inh -2%, PNC inhibitor -116*, IMPase Li cell 4% and 12-hLO inh -2%.
`CN1CCN(CC2(O)CCN(S(=O)(=O)c3ccc(Cl)cc3)CC2)CC1` gave IMPase Li cell -2%.
Screening COc1cccc2sc(Nc3nc(-c4cc5ccccc5oc4=O)cs3)nc12 returned HPGD inh inconclusive, PNC inhibitor -84*, IMPase Li cell 11%, 12-hLO inh -3% and IMPase inh 9.
Screening Cc1ccc2oc(-c3ccc(Cl)c(NC(=O)c4ccc(OC(C)C)cc4)c3)nc2c1 returned IMPase inh 7.
`COc1cc(-c2nnc(-c3ccccc3)o2)cc(OC)c1OC` gave HPGD inh inconclusive, PNC inhibitor 14, IMPase Li cell 0%, 12-hLO inh -3% and IMPase inh inconclusive.
Screening CC(=O)Nc1ccc2nc(NS(=O)(=O)c3ccc(C)cc3)sc2c1 returned IMPase Li cell 6%.
c1ccc2c(c1)Cc1cc3cc4c(cc3nc1-2)OCO4 was read as HPGD inh inconclusive, ALOX15B inhib -9%, IMPase Li cell 1% and 12-hLO inh -15%.
Cc1cc(Nc2ccc(C)c(C)c2)n2nc(C)nc2n1 was read as HPGD inh -26%, ALOX15B inhib -2%, PNC inhibitor -20, IMPase Li cell 0%[38.3 µM], 12-hLO inh -2% and IMPase inh -13.
`CC(C)c1ccc(NC(=O)CCNS(=O)(=O)c2cccc3nonc23)cc1` gave HPGD inh -26%, PNC inhibitor -100*, IMPase Li cell 3%, 12-hLO inh 1% and IMPase inh 5.
CN1OC2C(=O)N(c3ccccc3)C(=O)C2C1c1ccc(F)cc1 (centres undefined) was read as ALOX15B inhib -1%, PNC inhibitor 18, 12-hLO inh 0% and IMPase inh -23.
CCN(CC)CC(=O)Nc1c(C)cc(C(C)(C)C)cc1C was read as HPGD inh 25µM*, ALOX15B inhib 19%, PNC inhibitor inconclusive, IMPase Li cell 13%[38.3 µM], 12-hLO inh 4% and IMPase inh 0.
`Clc1ccc(OCc2nn3c(-c4ccco4)nnc3s2)c(Cl)c1` gave HPGD inh 3.2µM*, ALOX15B inhib -24%, PNC inhibitor 22, IMPase Li cell 12%[38.3 µM], 12-hLO inh -7% and IMPase inh 14.
`CCOc1ccc(NC2=NCCC(=O)N2Cc2cccs2)cc1` gave HPGD inh -5%, ALOX15B inhib -9%, PNC inhibitor inconclusive, IMPase Li cell 29%[38.3 µM], 12-hLO inh -1% and IMPase inh -3.
COc1ccc(CNC(=O)CCS(=O)(=O)c2cc(Br)cc3c2N(C(=O)C2CC2)CC3)cc1 was read as IMPase inh 7.
